Measurements from the supplement of paper PMC6555819.

Assays:
Experiment in all cases: PBM binding z-score (relative to random genomic background probes); higher = stronger binding; sequences stand for … in GC…GCGATTGACAGCGTAGAATGAAGG
[1] = test system: RARb homodimer (NR concentration 270 nM)
Procedure, shortened: (§1)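 Binding z-scores take random background probes as their reference. They come from custom Agilent 4×180K protein-binding microarrays incubated 1 h with ligand-free nuclear receptor dimers, with antibodies against each partner (one per run) detecting binding. Scanned fluorescence was regression-normalized.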

[2] = test system: RARg homodimer (NR concentration 270 nM)
Procedure, shortened: as §1

[3] = test system: RXRa DBDmut IVT, anti-RXR (DBD mutation: RXRa K156A/R161A, NR concentration 90 nM)
Procedure, shortened: as §1

[4] = test system: RXRa homodimer (NR concentration 180 nM)
Procedure, shortened: as §1

[5] = test system: THRa:RXRa (NR concentration 90 nM, RXRa partner concentration 90 nM)
Procedure, shortened: as §1

[6] = test system: THRa homodimer (NR concentration 90 nM)
Procedure, shortened: as §1

[7] = test system: VDR:RXRa (NR concentration 270 nM, RXRa partner concentration 90 nM)
Procedure, shortened: as §1

[8] = test system: VDR homodimer (NR concentration 270 nM)
Procedure, shortened: as §1

[9] = test system: RARg:RXRa (NR concentration 270 nM, RXRa partner concentration 90 nM)
Procedure, shortened: as §1

Row | Sequence | PBM binding z-score [1] | PBM binding z-score [2] | PBM binding z-score [3] | PBM binding z-score [4] | PBM binding z-score [5] | PBM binding z-score [6] | PBM binding z-score [7] | PBM binding z-score [8] | PBM binding z-score [9]
1 | CAACCTAGGTCACCGGAAGGTCAAAGTCCGCATG | 5.77 | 8.03 | 2.46 | 7.71 | 4.63 | 3.03 | 6.51 | 4.09 | 
2 | CCTTACGGGTCACTCCATGTTATAGCATCGGAGT | 2.87 | 3.99 | 1.59 |  | 2.84 | -0.286 |  | 1.46 | 4.1
3 | CAGCCTAGTTCAGGGCCAGTATAGGAGGAACGTT | 0.7 | 0.665 | 0.532 | 0.15 | -0.00106 | -0.234 |  | 0.209 | 
4 | CCGACTGGGGCAAAGGTCACCATACTCAGTACGA | 4.81 | 6.32 | 0.548 |  | 3.62 | 1.04 |  | 1.55 | 7
5 | ATATGTAGGTTACATGCGGGTCATTCAGGCTATG | 2.51 | 2.18 | 0.745 | 3.16 | 2.85 | 0.633 | 3.78 | 2.05 | 
6 | CGAACTAGGTGATTGACAGGACAGTGAATAGTAA | 0.647 | 0.266 | 0.246 | -0.176 | 0.755 | 0.252 | -0.0545 | 0.00262 | 
7 | AGTCAAAGTTCAGGACGAGGTACCGTAAAGCACG | 3.04 | 4.98 | 2.91 | 3.07 | 2.66 | 0.724 | 2.08 | 1.78 | 
8 | TCGAGTAGGTTACGTGGGCATTCAGGGATGAAGA | 0.175 | 0.607 | 0.0477 | 0.631 | 0.726 | -0.426 | 0.00981 | -0.34 | 
9 | ACTAGCAGGCCAAGGGTGACTCAAGATTAGTCCG | 0.337 | 0.646 | -0.454 |  | 0.239 | -0.521 |  | -0.791 | 0.341
10 | ATAAGTAGGTTAGGGTCATTCAGAAAGTAGGGAA | 3.7 | 3.3 | 2.39 | 5.12 | 4.31 | 3.58 | 4.88 | 4.32 | 
11 | AACGAAAGGTCGACGAGGTGAGTATACACCGTTT | 3 | 3.73 | 1.64 | 4.41 | 3.85 | 0.519 | 5.12 | 0.772 | 
12 | ATCGAAAGGTCGAGGAGGTGAGTATACACCGTTT | 2.92 | 4.23 | 0.868 | 4.21 | 2.85 | -0.12 | 4.25 | 0.435 | 
13 | TAGCCAAGGTCATTCAGGGGCCAGTATAGAAAGC | 4.08 | 6.27 | 4.05 | 5.47 | 4.08 | 1.75 | 5.28 | 3.99 | 
14 | AGTCAAAATTCACTAGGTAACGTAAGATTCAGCT | 0.0175 | 0.425 | 0.24 |  | 0.806 | 0.608 |  | 0.272 | 0.434
15 | AGTCAAAGTTGATCTAGGTAACGTAAGATATGCT | -0.057 | 0.579 | -0.227 | 0.191 | 1.36 | -0.0633 | 0.0495 | -0.278 | 
16 | CCTACTGGGCCACGAAAGGTCCTTGATTCAGTGA | 0.647 | 0.301 | -0.311 |  | 0.686 | -0.289 |  | -0.692 | 0.00978
17 | CCTTACGGGTCAGGGTTATAGCACGGGTGGTACG | 2.89 | 3.8 | -0.999 | 3.87 | 2.29 | 0.154 | 2.26 | 0.894 | 
18 | GCTGCTAGGTCAACTGAGGGTCAGCTAAAGCTCG | 5.18 | 6.85 | 1.67 | 4.59 | 4.16 | 1.47 |  | 1.36 | 
19 | TAGCCTAGCTCATTCAGGGGCCAGTATAGAAAGC | -0.0305 | -0.378 | -0.495 | -0.481 | -0.465 | -0.799 |  | -0.369 | 
20 | CCTACTGGGTCATTCAGAGGTCATTGATCATATG | 5.21 | 5.46 | 2.77 | 5.75 | 4.32 | 2.15 |  | 4.41 | 
21 | ATCTCTAGGTAACAAGGTCAGTGAAAGAGAGGAC | 3.49 | 3.28 | 0.451 | 2.26 | 3.07 | 2.37 |  | 1.78 | 
22 | CCTAGTTGGTCAGGAGGTCACAAACCGGATATGA | 3.97 | 4.1 | 0.534 | 4.38 | 3.31 | 2.01 |  | 2.44 | 
23 | TAGCCTAGGTCATTGGGCCAGTATAGTACGCATC | 3 | 4.22 | 1.6 | 2.73 | 2.83 | 0.768 |  | 0.954 | 

Row | Sequence | PBM binding z-score [1] | PBM binding z-score [2] | PBM binding z-score [3] | PBM binding z-score [4] | PBM binding z-score [5] | PBM binding z-score [6] | PBM binding z-score [7] | PBM binding z-score [8] | PBM binding z-score [9]
24 | CAAACTAGGTCAAAGGTCAAACTCGAGCCAACCA | 5.32 | 8.15 | 3.04 | 10.5 | 4.85 | 2.14 |  | 4.14 | 
25 | GATACAGGGTCAACTAGAGGCCAGAGTATGGAAA | 3.92 | 5.56 | 2.92 | 6.53 | 3.79 | 0.92 |  | 2.44 | 
26 | CCTTACGGGTCACTGACAGGTCATAGCATTTGGA | 4.59 | 5.71 | 1.79 | 6.67 | 3.98 | 0.878 |  | 2.15 | 
27 | CCTGCTAGGTCAATGGTCAGCTCAAGCAGCTCGC | 3.02 | 4.32 | 1.88 | 1.92 | 2.23 | 0.708 |  | 0.174 | 
28 | TCTGCTTGGTCAACGATGGTCAGCTAATCTGCTA | 0.448 | 0.624 | -0.0435 | 0.237 | 0.139 | -1.13 |  | -1.09 | 
29 | GATACGGGGTCAGCTAGAGGCCAGAGTATGGAAA | 4.12 | 6.6 | 3.39 | 7.4 | 4.28 | 1.14 |  | 2.68 | 
30 | CGAACTAAGTCACCAGGACAGTGAAGAGGTTGGA | 0.502 | 0.343 | 0.000632 | 0.285 | 1.27 | 0.708 |  | 0.106 | 
31 | TAGCCTAGGTCATTGGGCTAGTATAGTACGCATC | 2.59 | 4.2 | 1.47 | 2.84 | 2.71 | 0.251 |  | 0.989 | 
32 | CGAACTAGGTCAAAAGACAGTGAAAGGCGACGTA | 1.72 | 3.68 | 1.21 | 2.54 | 1.64 | -0.0657 |  | -0.0484 | 
33 | ATCGAAACGTCGACGAGGTGAGTATACACCGTTT | -0.247 | 0.527 | -0.148 | 0.362 | 1.1 | 0.23 |  | -0.146 | 
34 | TCGAGTAGGTTAGGGGGGCATTCAGGGATGAAGA | 2.58 | 2.54 | 2.58 | 2.32 | 3.86 | 2.28 |  | 3.28 | 
35 | GATACAGGGTCAGCTAGAGGGCAGAGTATGGAAA | 4.04 | 5.53 | 1.71 | 4.61 | 3.18 | 1.05 |  | 1.68 | 
36 | TCTAGTTGGTGACGGAGGTCACACACGACGGGTA | 3.88 | 3.21 | 0.917 | 4.29 | 3.41 | 2.23 |  | 1.83 | 
37 | CCTTACGGGTCCCTGACAGGTTATAGCATTTGGA | 0.357 | 0.233 | -0.553 | 0.295 | 0.389 | -0.0756 |  | 0.0432 | 
38 | ATCGAAACGTCGTGAGGTGAGTATACAGAAAGGC | -0.153 | 0.49 | -0.879 | 0.393 | 1.63 | 0.771 |  | -0.417 | 
39 | TCTGCTGGGTCAACGATGGTCAGCTAATCTGCTA | 2.96 | 4.31 | 0.782 | 2.58 | 2.65 | -0.44 |  | -0.395 | 
40 | GCTAGTGGGTCAGTAAAAGGTCACACACCGGTCG | 5.72 | 6.65 | 0.518 | 6.21 | 4.09 | 1.66 |  | 2.18 | 
41 | CAAACTAGGTCAAGAGGTCAAACTCCGCTTCCCG | 5.81 | 7.93 | 3.21 | 8.2 | 4.49 | 2.71 |  | 5.63 | 
42 | TAGCCTAGGTCATGCGGGCCAGCATAGTGTCGGC | 2.9 | 4.27 | 0.374 | 3.13 | 3 | 0.747 |  | 0.502 | 
43 | CGAACTAAGTCATTGACAGGACAGTGAATAGTAA | -0.122 | 0.434 | 0.322 | -0.0903 | 0.19 | -0.56 |  | -0.385 | 
44 | ATCGAAAGGTCGAAAGTGAGTATACCCACCCGAA | 1.74 | 3.15 | 1.22 | 3.52 | 1.51 | -0.286 |  | 0.782 | 
45 | CCTTACGGGTCACTCCAGGTTCTAGCATCGGAGT | 2.64 | 4.07 | 1.4 | 4.18 | 4.32 | 0.0825 |  | 1.07 | 
46 | GCTGCTAGGTCATGTTGGTCAGCTAACGGGTACG | 3.21 | 4.33 | 1.85 | 2.51 | 2.83 | 1.39 |  | 1.44 | 
